{"source": "PubChem BioAssay AID2129", "about": "(The Scripps Research Institute Molecular Screening Center, 2009)", "note": "In all, about 320,000 compounds went through this assay and about 2,200 (0.69%) were called active.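 How the source made its calls: active means inhibition above the mean of all tested compounds plus 3 SD, cutoff set per campaign (cut at about 30% in these data); inactive means the rest.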 Only a selection was taken, and actives are over-represented in it overall."}
{"target": "Bcl-2-like protein 1 (Homo sapiens) (UniProt Q07817)", "sequence (Q07817 whole entry, looked up)": "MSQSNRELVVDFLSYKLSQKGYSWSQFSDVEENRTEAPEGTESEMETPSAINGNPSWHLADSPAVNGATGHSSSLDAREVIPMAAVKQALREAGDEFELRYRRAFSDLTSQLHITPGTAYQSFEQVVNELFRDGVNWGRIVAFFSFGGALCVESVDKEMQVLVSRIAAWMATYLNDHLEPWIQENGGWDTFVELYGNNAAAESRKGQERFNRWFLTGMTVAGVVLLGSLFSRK", "assay": "inhibitors of human Bcl-xL, primary screen, biochemical, fluorescence polarization, HTS (AID 2129);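 further: 0% = DMSO wells and 100% = unlabeled Bim-BH3 peptide competitor; inhibitors lower millipolarization by displacing the labeled peptide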", "details": "GST-Bcl-xL / FITC-Bim BH3 peptide fluorescence polarization; at 10.9 µM; hits give high values"}
{"smiles": "Cc1nnc(NC(=O)/C=C/c2ccco2)s1", "inhibition": "39.6% (active)"}
{"smiles": "COc1ccc(C(=O)NCCNc2ccc([N+](=O)[O-])cn2)cc1", "inhibition": "-0.8% (inactive)"}
{"smiles": "CC1CC(C)CN(S(=O)(=O)c2cccc3nonc23)C1", "note": "(stereo not given)", "inhibition": "3.55% (inactive)"}
{"smiles": "Cc1cccn2c(=O)c3cc(C(=O)NCCN4CCOCC4)c(=N)n(Cc4cccnc4)c3nc12", "inhibition": "48.6% (active)"}
{"smiles": "CCOC(=O)c1c(NC(=O)/C=C/c2ccco2)sc(C)c1C", "inhibition": "0.59% (inactive)"}
{"smiles": "CCOC(=O)[C@@H]1[C@H]2COc3cc(OC)ccc3[C@@H]2N2C(=O)N(c3cccc(C)c3)C(=O)[C@@]12C", "inhibition": "3.42% (inactive)"}
{"smiles": "Cc1nn(-c2ccc([N+](=O)[O-])cc2)c(N)c1-c1ccccc1", "inhibition": "-20.3% (inactive)"}
{"smiles": "Cc1cccc(C)c1NC(=O)CN(C)C(=O)CCC(=O)c1ccccc1", "inhibition": "7.72% (inactive)"}
{"smiles": "C[N+](C)(CCCCCC[N+](C)(C)CCCN1C(=O)c2cccc3cccc(c23)C1=O)CCCN1C(=O)c2cccc3cccc(c23)C1=O", "inhibition": "1.22% (inactive)"}
{"smiles": "O=C(O)/C=C/c1ccc(S(=O)(=O)N2CCCCCC2)cc1", "inhibition": "-3.18% (inactive)"}
{"smiles": "CCC1CCCCN1C(=O)CSc1nc2c(c(=O)n1C)SC(C)C2", "note": "(stereo not given)", "inhibition": "2.98% (inactive)"}
{"smiles": "CCN(CC)CCNc1nc(-c2ccc(OC(F)F)cc2)c(C)s1", "inhibition": "4.61% (inactive)"}
{"smiles": "Cc1oc2c(c1C(=O)N1CCOCC1)C(=O)c1ccccc1C2=O", "inhibition": "-1.81% (inactive)"}
{"smiles": "Cc1cc(NC(=O)C(C)SCC(=O)Nc2ccccc2N2CCCCC2)no1", "note": "(stereo not given)", "inhibition": "-2.56% (inactive)"}
{"smiles": "CNC(=S)NNC(=O)c1oc2nc(-c3ccccc3)cc(-c3ccco3)c2c1N", "inhibition": "30.6% (active)"}
{"smiles": "COC(=O)[C@H](Cc1ccccc1)NC(=O)Nc1ccc(OC)cc1", "inhibition": "0.58% (inactive)"}
{"smiles": "O=C(NCCc1ccc(C(F)(F)F)cc1)c1ccc2c(c1)OCO2", "inhibition": "2.41% (inactive)"}
{"smiles": "CCCCC1S/C(=N/N=C/c2cccs2)NC1=O", "note": "(stereo not given)", "inhibition": "8.02% (inactive)"}
{"smiles": "COc1ccccc1CCNC(=O)c1c(C)nn(CC(C)C)c1Cl", "inhibition": "3.1% (inactive)"}
{"smiles": "CCOC(=O)C(Cc1ccccc1)NC(=O)CCC(=O)c1ccc(OC)cc1", "note": "(stereo not given)", "inhibition": "6.1% (inactive)"}
{"smiles": "O=C(Cc1nc2ccccc2[nH]c1=O)c1ccc(Cl)cc1", "inhibition": "34.1% (active)"}
{"smiles": "O=C(Cn1cnc2ccccc21)Nc1ccccc1-c1ccccc1", "inhibition": "7.35% (inactive)"}
{"smiles": "CC(=O)C[C@@H](O)CC(=O)[C@H]1OC(=O)CCCCCCc2ccccc21", "inhibition": "0.52% (inactive)"}
{"smiles": "Cc1cc(C)cc(NC(=O)NCc2ccccn2)c1", "inhibition": "0.71% (inactive)"}
{"smiles": "CCCn1c(O)c(CN2CCCC(C)C2)c(C)c(C#N)c1=O", "note": "(stereo not given)", "inhibition": "53.4% (active)"}
{"smiles": "COC(=O)CCCC1=CC2=CC(=O)C(C)(OC(=O)c3cccs3)C(=O)C2=CN1c1cccc(C#N)c1", "note": "(stereo not given)", "inhibition": "35.7% (active)"}
{"smiles": "COc1ccc(CNC(=O)C2CCN(S(=O)(=O)c3ccc(SC)cc3)CC2)cc1", "inhibition": "9.54% (inactive)"}
{"smiles": "CN(C(=O)COC(=O)c1cc(-c2ccco2)nc2ccccc12)C1CCS(=O)(=O)C1", "note": "(stereo not given)", "inhibition": "38.9% (active)"}
{"smiles": "Cc1ccc(C(=O)NC(=S)Nc2ccccc2C)cc1", "inhibition": "2.65% (inactive)"}
{"smiles": "O=C(COC(=O)Cn1cnc2ccccc21)Nc1cccc2c1C(=O)c1ccccc1C2=O", "inhibition": "137% (active)"}
{"smiles": "CCCC(C)c1nnc(NC(=O)C2CC(=O)N(c3ccc(OCC)cc3)C2)s1", "note": "(stereo not given)", "inhibition": "7.2% (inactive)"}
{"smiles": "O=c1[nH]n2c(-c3ccccc3)nc(O)c2c2ccccc12", "inhibition": "-0.91% (inactive)"}
{"smiles": "Cc1coc2c(O)cc3c(c12)OC1(N2CCCCC2)C(=O)NCCCC31", "note": "(stereo not given)", "inhibition": "39% (active)"}
{"smiles": "O=C(Nc1ccccc1C(=O)NCCCn1ccnc1)c1ccc(Cl)cc1Cl", "inhibition": "9.41% (inactive)"}
{"smiles": "Nc1cc(N2CCCCCC2)c2nonc2c1[N+](=O)[O-]", "inhibition": "53.6% (active)"}
{"smiles": "COC(=O)CCCC1=CC2=CC(=O)C(C)(OC(=O)c3cccs3)C(=O)C2=CN1CC(C)C", "note": "(stereo not given)", "inhibition": "8.79% (inactive)"}
{"smiles": "CC(C)(CSc1nncn1/N=C/c1ccco1)NS(=O)(=O)c1ccc(Cl)cc1", "inhibition": "4.42% (inactive)"}
{"smiles": "Cc1c(CCO)c(=O)n(-c2ccccc2)n1S(=O)(=O)c1ccc(F)cc1", "inhibition": "9.16% (inactive)"}
{"smiles": "Cc1ccc(C(=O)N/N=C\\c2cc(Br)c(Br)o2)cn1", "inhibition": "39.1% (active)"}
{"smiles": "Cc1ccc(S(=O)(=O)Nc2nc3ccccc3nc2N2CCc3ccccc3C2)cc1", "inhibition": "6.46% (inactive)"}
{"smiles": "CCCCC1=CC2=CC(=O)C(C)(OC(=O)CC)C(=O)C2=CN1CCCOC(C)C", "note": "(stereo not given)", "inhibition": "25.5% (inactive)"}
{"smiles": "Cn1c(CC(=O)NNC(=O)c2ccccc2F)nc2ccccc21", "inhibition": "4.35% (inactive)"}
{"smiles": "O=C(c1ccc(Cl)cc1)N1N=C(c2ccccn2)CC1(O)C(F)(F)F", "note": "(stereo not given)", "inhibition": "-13% (inactive)"}
{"smiles": "COc1cc(C(=O)NCc2cc3cc(Cl)ccc3n2C)cc(OC)c1OC", "inhibition": "1.45% (inactive)"}
{"smiles": "C=CCN(C(=O)Nc1ccc2oc(C)nc2c1)c1ccccc1", "inhibition": "13.5% (inactive)"}
{"smiles": "Cc1nnsc1S(=O)(=O)Cc1ccccc1Cl", "inhibition": "1.84% (inactive)"}
{"smiles": "Cc1ccc2nc(SCC(=O)N3CC(C)OC(C)C3)nc(=O)n2c1", "note": "(stereo not given)", "inhibition": "5.27% (inactive)"}
{"smiles": "COC/C=C/C1=CC2=CC(=O)C(C)(OC(=O)CCC(=O)OC)C(=O)C2=CO1", "note": "(stereo not given)", "inhibition": "46.1% (active)"}
{"smiles": "CC(C)(C)C1CCc2c(sc3nc(SCC(N)=O)nc(N)c23)C1", "note": "(stereo not given)", "inhibition": "0.88% (inactive)"}
{"smiles": "COc1ccc(-c2cc(C(=O)N(C)Cc3ccccc3)c3ccccc3n2)cc1", "inhibition": "4.34% (inactive)"}
{"smiles": "O=C(CSc1nnc(SCc2ccc(Cl)cc2)s1)N/N=C/c1ccccc1Cl", "inhibition": "-6.66% (inactive)"}
{"smiles": "O=C(c1cc(=O)c2ccccc2o1)N1CCN(c2ccccc2)CC1", "inhibition": "-0.91% (inactive)"}
{"smiles": "Cc1cnc(C(=O)Oc2cccc(Cl)c2Cl)cn1", "inhibition": "9.01% (inactive)"}
{"smiles": "CC(C)(C)CC(C)(C)NCC(O)COCCOc1ccc(Br)cc1", "note": "(stereo not given)", "inhibition": "-1.57% (inactive)"}
{"smiles": "Cc1ccccc1N1C(=O)C2ON(c3ccccc3)C(c3ccncc3)C2C1=O", "note": "(stereo not given)", "inhibition": "4.04% (inactive)"}
{"smiles": "Cc1cc2occ(CC(=O)NNC(=O)c3ccccc3F)c2cc1C", "inhibition": "0.46% (inactive)"}
{"smiles": "Cc1ccc(S(=O)(=O)N(Cc2ccc(Cl)cc2)c2ccccc2C(=O)NCc2cccnc2)cc1", "inhibition": "0.59% (inactive)"}
{"smiles": "CCN(CC)c1ccc(C(=O)Nn2c(C)nc3ccccc3c2=O)cc1", "inhibition": "5.43% (inactive)"}
{"smiles": "Cc1ccc(SCC(=O)c2cc(C)c(OC(=S)N(C)C)c(C)c2)cc1", "inhibition": "-0.01% (inactive)"}
{"smiles": "Cc1ccc(SCC(=O)Nc2nncs2)cc1", "inhibition": "-0.16% (inactive)"}
{"smiles": "CCN(CC)c1ccc2oc(=O)c(C)nc2c1", "inhibition": "31.2% (active)"}
{"smiles": "Oc1ccc(-c2onc3ccc(Cl)cc23)cc1", "inhibition": "3.11% (inactive)"}
{"smiles": "CCOc1ccccc1Nc1ccc2nonc2c1[N+](=O)[O-]", "inhibition": "-3.2% (inactive)"}
{"smiles": "O=C(CN1CCSCC1)N/N=C/c1ccc(F)cc1F", "inhibition": "2.55% (inactive)"}
{"smiles": "CCCN1CC=C2C(C#N)=C(N)C(C#N)(C#N)C(c3cc(OC)ccc3OC)C2C1", "note": "(stereo not given)", "inhibition": "68.3% (active)"}
{"smiles": "CC(C)(C)c1ccc(/C=C2\\Oc3c(ccc(O)c3CN3CCN(CCO)CC3)C2=O)cc1", "inhibition": "53.5% (active)"}
{"smiles": "CS(=O)(=O)N(CC(=O)NCc1ccco1)c1ccc2c(c1)OCO2", "inhibition": "5.67% (inactive)"}
{"smiles": "O=C(C1CCC1)N1CCc2cc(S(=O)(=O)NCc3cccnc3)ccc21", "inhibition": "1.18% (inactive)"}
{"smiles": "N#Cc1c(-c2ccccc2)cc(-c2ccccc2)nc1SCC(=O)O", "inhibition": "6.81% (inactive)"}
{"smiles": "O=C(Oc1cccc(O)c1)C1CCCCC1", "inhibition": "1.38% (inactive)"}
{"smiles": "COc1ccccc1CNS(=O)(=O)c1ccc2c(c1)NC(=O)CS2", "inhibition": "-2.44% (inactive)"}
{"smiles": "Cc1ccnc(NC(=O)c2ccoc2C)c1", "inhibition": "32.4% (active)"}
{"smiles": "Fc1ccccc1/C=N/Nc1cc(N2CCCCC2)ncn1", "inhibition": "1.94% (inactive)"}
{"smiles": "O=C(O)CC/C(=N\\NC(=O)c1ccc(F)cc1)c1ccc(Br)cc1", "inhibition": "2.98% (inactive)"}
{"smiles": "Cn1cccc1C(=O)NNC(=O)COc1ccc(Br)cc1", "inhibition": "1.85% (inactive)"}
{"smiles": "COc1ccc(Nc2nc(-c3cccnc3)nc3ccccc23)cn1", "inhibition": "118% (active)"}
{"smiles": "COc1ccc(S(=O)(=O)Nc2cc(C)on2)cc1NC(C)=O", "inhibition": "3.59% (inactive)"}
{"smiles": "Cc1nn(-c2cc(Cl)ccc2N)c(=O)c2ccccc12", "inhibition": "-0.7% (inactive)"}
{"smiles": "Cc1ccc(O)c(-c2cc(C(=O)Nc3c(C)n(C)n(-c4ccccc4)c3=O)[nH]n2)c1", "inhibition": "2.52% (inactive)"}
{"smiles": "CCCc1cc(=O)[nH]c(SCC(=O)c2c(N)n(CC(C)C)c(=O)n(C)c2=O)n1", "inhibition": "-0.53% (inactive)"}
{"smiles": "CN(C)NC(=O)C(NC(=O)c1ccc(N)cc1)C12CC3CC(CC(C3)C1)C2", "note": "(stereo not given)", "inhibition": "-0.78% (inactive)"}
{"smiles": "CC(C)N(C(=O)COC(=O)c1ccccc1C(=O)N1CCN(c2ccc(F)cc2)CC1)C(C)C", "inhibition": "10.7% (inactive)"}
{"smiles": "CCc1c(-c2ccccc2)nc(N)c(C#N)c1-c1cccs1", "inhibition": "6.16% (inactive)"}
{"smiles": "O=C(NCCc1ccccn1)c1cc(-c2ccc(Cl)cc2)nc2ccccc12", "inhibition": "-6.46% (inactive)"}
{"smiles": "CN(C)S(=O)(=O)c1ccc(Cl)c(NC(=O)COC(=O)CC(NC(N)=O)c2ccc(Cl)cc2)c1", "note": "(stereo not given)", "inhibition": "-5.65% (inactive)"}
{"smiles": "Cc1nn(C(C)(C)C)c(OC(=O)CC(C)C)c1S(=O)(=O)c1ccccc1", "inhibition": "2.54% (inactive)"}
{"smiles": "CCOC(=O)c1cc(C#N)c(N2CCCCC2)nc1-c1ccccc1", "inhibition": "-1.67% (inactive)"}
{"smiles": "Cc1c(NC(=O)CSc2nnc(-c3cccnc3)n2N)c(=O)n(-c2ccccc2)n1C", "inhibition": "-1.43% (inactive)"}
{"smiles": "CCCCCCCNc1nc(Cl)nc(NCCO)n1", "inhibition": "5.24% (inactive)"}
{"smiles": "O=c1cc(CO)oc(C(Nc2cccc(C(F)(F)F)c2)c2ccccn2)c1O", "note": "(stereo not given)", "inhibition": "33.9% (active)"}
